{
  "source": "paper PMC6664820",
  "about": "“Novel natural and synthetic inhibitors of solute carriers SGLT1 and SGLT2” (Pharmacology Research & Perspectives, 2019)",
  "note": "About 40 (2%) of roughly 1,900 compounds showed an effect of 50% or more. What follows is part of a selection rich in strong results, with near analogues and random picks from the rest. Residues, ends and D or L forms follow the SMILES beside them.",
  "data": [
    {"biological_target": "human SGLT1 (hSGLT1) (human, UniProt P13866)", "sequence (P13866 whole entry, looked up)": "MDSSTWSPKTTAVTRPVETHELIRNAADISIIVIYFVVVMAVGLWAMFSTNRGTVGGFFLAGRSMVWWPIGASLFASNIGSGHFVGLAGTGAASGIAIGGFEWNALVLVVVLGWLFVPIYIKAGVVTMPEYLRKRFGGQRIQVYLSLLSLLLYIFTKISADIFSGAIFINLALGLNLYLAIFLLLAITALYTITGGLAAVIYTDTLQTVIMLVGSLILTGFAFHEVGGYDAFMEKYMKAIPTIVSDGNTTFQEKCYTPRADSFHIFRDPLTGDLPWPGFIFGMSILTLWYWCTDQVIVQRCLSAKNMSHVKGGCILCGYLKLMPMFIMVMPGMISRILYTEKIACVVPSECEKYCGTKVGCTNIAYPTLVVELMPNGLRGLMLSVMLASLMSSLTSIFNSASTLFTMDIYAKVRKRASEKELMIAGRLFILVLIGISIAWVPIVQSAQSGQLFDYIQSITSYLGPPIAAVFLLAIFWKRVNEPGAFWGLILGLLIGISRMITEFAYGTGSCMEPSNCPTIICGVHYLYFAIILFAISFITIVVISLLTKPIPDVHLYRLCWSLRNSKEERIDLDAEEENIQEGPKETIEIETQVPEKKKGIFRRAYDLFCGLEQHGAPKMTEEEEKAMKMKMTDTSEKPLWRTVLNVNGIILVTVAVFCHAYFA", "assay": "primary screen, percent of control activity; higher = less effect of the substance", "set-up": "single well", "conditions": "50 µM", "description": "Two days before the assay, CHO‐wild type and CHO‐hSGLT1 cells were seeded in maintenance medium at 25 000 cells/well in clear‐bottom black 96‐well cell culture plates. Before the assay, cells were washed 3 times with 150 μL/well D‐glucose free DMEM with 0.3% (w/v) BSA. Library compounds at 50 μmol/L (singlicate) prepared in D‐glucose free DMEM with 160 μmol/L 1‐NBD‐glucose and 0.3% (w/v) BSA and negative controls (triplicate) were added at 100 μL/well and placed in a humidified incubator at 37°C with 5% CO2 for 90 minutes. Next, cells were washed 3 times with DMEM with 0.3% (w/v) BSA (150 μL/well). Care was taken to remove all medium after the last wash. Finally, 1‐NBD‐glucose was extracted from the cells by adding 10 μL/well isopropanol and orbital shaking for 5 minutes at 600 rpm, followed by incubation in the dark for 30 minutes. Fluorescence was measured on a Tecan Infinite M200 Microplate Reader (Tecan, Männedorf, Switzerland) with excitation at 445 nm and emission at 525 nm. The amount of 1‐NBD‐glucose taken up by the CHO‐wild type or CHO‐hSGLT1 cells in the presence or absence of test compounds was interpolated from 1‐NBD‐glucose calibration standards. The background uptake by CHO‐wild type was subtracted from the uptake by CHO‐hSGLT1. Background corrected uptake with test compound was expressed as a percentage of corrected uptake without test compound.", "units": {"NORMALIZED SGLT1 ACTIVITY (%)": "%"}, "values": [
      {"compound": "Cl.Cl.NNCc1cccc(O)c1", "NORMALIZED SGLT1 ACTIVITY (%)": 149},
      {"compound": "COc1cccc(OC)c1OCCNCC1COc2ccccc2O1.Cl", "note": "(centres unmarked)", "NORMALIZED SGLT1 ACTIVITY (%)": 72},
      {"compound": "COc1cc(OC)c2c(=O)c(-c3ccccc3)coc2c1", "NORMALIZED SGLT1 ACTIVITY (%)": 336},
      {"compound": "CC(=O)O[C@@H]1C[C@@]2(C)[C@H](c3ccoc3)C[C@H]3O[C@]32[C@]2(C)C(=O)C(O)=C3C(C)(C)C(=O)C=C[C@]3(C)C12", "note": "(some centres unmarked)", "NORMALIZED SGLT1 ACTIVITY (%)": 104},
      {"compound": "CC1(C)C(=O)C=C[C@@]2(C)C1C[C@@H](O)[C@]1(C)C2CC[C@@]2(C)[C@H](c3ccoc3)OC(=O)[C@H]3O[C@]321", "note": "(some centres unmarked)", "NORMALIZED SGLT1 ACTIVITY (%)": 103},
      {"compound": "Cn1c(=O)[nH]c2ncn(C)c2c1=O", "NORMALIZED SGLT1 ACTIVITY (%)": 164},
      {"compound": "CNC[C@@H](O)c1ccc(O)c(O)c1.O=C(O)C(O)C(O)C(=O)O", "NORMALIZED SGLT1 ACTIVITY (%)": 105},
      {"compound": "N[C@@H](Cc1ccccc1)C(=O)N[C@@H](Cc1ccc(O)cc1)C(=O)O", "note": "(H-Phe-Tyr-OH)", "NORMALIZED SGLT1 ACTIVITY (%)": 112},
      {"compound": "CC(=O)[O][Hg][c]1ccccc1", "NORMALIZED SGLT1 ACTIVITY (%)": 4},
      {"compound": "C#CCCCCCCCCCCCC(O)CC(O)COC(C)=O.C=CCCCCCCCCCCCC(O)CC(O)COC(C)=O", "note": "(centres unmarked)", "NORMALIZED SGLT1 ACTIVITY (%)": 197},
      {"compound": "O=S(=O)(O)O.Oc1cccc2cccnc12", "NORMALIZED SGLT1 ACTIVITY (%)": 127},
      {"compound": "CN[C@@H]1[C@@H](O)C(OC2[C@@H](N)C[C@@H](N)[C@H](O[C@H]3O[C@H](C(C)O)[C@@H](O)[C@H](O)[C@H]3N)[C@H]2O)OC[C@]1(C)O.O=S(=O)(O)O.O=S(=O)(O)O", "note": "(some centres unmarked)", "NORMALIZED SGLT1 ACTIVITY (%)": 82},
      {"compound": "O=C1c2ccccc2C(=O)C1c1ccccc1", "NORMALIZED SGLT1 ACTIVITY (%)": 111},
      {"compound": "CO/N=C1\\CN(c2nc3c(cc2F)c(=O)c(C(=O)O)cn3C2CC2)CC1CN.CS(=O)(=O)O", "note": "(centres unmarked)", "NORMALIZED SGLT1 ACTIVITY (%)": 157},
      {"compound": "C[N+](C)(C)CCCCCC[N+](C)(C)C.[Br-].[Br-]", "NORMALIZED SGLT1 ACTIVITY (%)": 95},
      {"compound": "O=C(/C=C/C=C/c1ccc2c(c1)OCO2)N1CCCCC1", "NORMALIZED SGLT1 ACTIVITY (%)": 87},
      {"compound": "CCOP(=S)(OCC)SCn1c(=O)oc2cc(Cl)ccc21", "NORMALIZED SGLT1 ACTIVITY (%)": 57},
      {"compound": "COc1ccc2c(c1)OC/C(=C\\c1ccc(OC)c(O)c1)C2=O", "NORMALIZED SGLT1 ACTIVITY (%)": 140},
      {"compound": "COc1ccc2c(c1)[C@@]1(C)CC[C@@H](O)C[C@@H]1CC2", "NORMALIZED SGLT1 ACTIVITY (%)": 116},
      {"compound": "Oc1ccc(Cl)c2cccnc12", "NORMALIZED SGLT1 ACTIVITY (%)": 208},
      {"compound": "Oc1ccc(Cl)cc1Cc1cc(Cl)ccc1O", "NORMALIZED SGLT1 ACTIVITY (%)": 590},
      {"compound": "CN(C)CCC=C1c2ccccc2C=Cc2ccccc21.Cl", "NORMALIZED SGLT1 ACTIVITY (%)": 50},
      {"compound": "COc1cc2c(cc1O)C(Cc1ccc(O)cc1)N(C)CC2", "note": "(centres unmarked)", "NORMALIZED SGLT1 ACTIVITY (%)": 89},
      {"compound": "COc1c2ccoc2cc2oc(C)cc(=O)c12", "NORMALIZED SGLT1 ACTIVITY (%)": 165},
      {"compound": "CCCCCCc1ccc(O)cc1O.Nc1c2ccccc2nc2ccccc12", "NORMALIZED SGLT1 ACTIVITY (%)": 383},
      {"compound": "CC1(C)C2CC(=O)O[C@@]3(C)C4=CC(=O)O[C@@H](c5ccoc5)[C@]4(C)CCC3[C@@]2(C)C=C[C@H]1O", "note": "(some centres unmarked)", "NORMALIZED SGLT1 ACTIVITY (%)": 132},
      {"compound": "C[C@]12CCC(=O)C=C1CCC1C2CC[C@@]2(C)C1CC[C@@H]2O", "note": "(some centres unmarked)", "NORMALIZED SGLT1 ACTIVITY (%)": 98},
      {"compound": "CC(CN(C)C)CN1c2ccccc2CCc2ccccc21.O=C(O)/C=C\\C(=O)O", "note": "(centres unmarked)", "NORMALIZED SGLT1 ACTIVITY (%)": 51},
      {"compound": "COc1ccc(C(c2ccc(OC)cc2)C(Cl)(Cl)Cl)cc1", "NORMALIZED SGLT1 ACTIVITY (%)": 42},
      {"compound": "CCCc1ncc(C[n+]2ccccc2C)c(N)n1.Cl.[Cl-]", "NORMALIZED SGLT1 ACTIVITY (%)": 87},
      {"compound": "CCOc1nc2cccc(C(=O)OC(C)OC(=O)OC3CCCCC3)c2n1Cc1ccc(-c2ccccc2-c2nnn[nH]2)cc1", "note": "(centres unmarked)", "NORMALIZED SGLT1 ACTIVITY (%)": 36},
      {"compound": "CN1CCN(CC/C=C2/c3ccccc3Sc3ccc(S(=O)(=O)N(C)C)cc32)CC1", "NORMALIZED SGLT1 ACTIVITY (%)": 116},
      {"compound": "Cn1c(=O)c2c(ncn2CCCl)n(C)c1=O", "NORMALIZED SGLT1 ACTIVITY (%)": 183},
      {"compound": "CN(C)CCCN1c2ccccc2Sc2ccccc21.Cl", "NORMALIZED SGLT1 ACTIVITY (%)": 38},
      {"compound": "O=C(O)c1cc2cc(Cl)ccc2[nH]1", "NORMALIZED SGLT1 ACTIVITY (%)": 238},
      {"compound": "CC(CN1c2ccccc2Sc2ccccc21)N(C)C.Cl", "note": "(centres unmarked)", "NORMALIZED SGLT1 ACTIVITY (%)": 87},
      {"compound": "O=C1C=CC(=C(c2ccc(O)cc2)c2ccc(O)cc2)C=C1", "NORMALIZED SGLT1 ACTIVITY (%)": 78},
      {"compound": "C[n+]1c2cc(N)ccc2cc2ccc(N)cc21.[Cl-]", "NORMALIZED SGLT1 ACTIVITY (%)": 169},
      {"compound": "O=c1c(O)cccc2cc(O)c(O)c(O)c12", "NORMALIZED SGLT1 ACTIVITY (%)": 137},
      {"compound": "O=C1CN(/N=C/c2ccc(-c3ccc([N+](=O)[O-])cc3)o2)C(=O)[N-]1.[Na+]", "NORMALIZED SGLT1 ACTIVITY (%)": 103},
      {"compound": "CC1(C)CC[C@]2(C)CC[C@]3(C)C(=CCC4[C@@]5(C)CC[C@H](O)C(C)(C)C5CC[C@]43C)C2C1", "note": "(some centres unmarked)", "NORMALIZED SGLT1 ACTIVITY (%)": 91}
    ]}
  ]
}
